Bioassay records as filed in PubChem BioAssay.
Bead autofluor = flagged as autofluorescent in microsphere protease counterscreen. compound autofluorescence counterscreen, microsphere flow cytometry; hits give high values. fluorescence intensity (no concentration beside the values). actives 3.1% (n = 360,000). AID 624483; in the data active = fluorescence intensity above about 16000; inconclusive = no clear call, values can overlap the other calls
BoNT-F LC inh = BoNT F light chain protease inhibition | Multiplex microsphere protease cleavage assay, flow cytometry | inhibition, % at 10 µM | actives 0.22% (n = 360,000) | AID 588497; in the data active = inhibition above about 35%, passing the limit was not always enough; inconclusive = no clear call, values can overlap the other calls; note: plate controls were buffer without enzyme for full effect and enzyme alone for no effect
SARS 3CLpro inh = SARS-CoV 3CLpro protease inhibition | P0C6X7 | recombinant SARS-CoV 3CLpro, quenched FRET peptide cleavage | inhibition, % at 6 µM | actives 0.14% (n = 290,000) | AID 1706; in the data active = inhibition above about 12%
Anthrax LF prot = blocks Bacillus anthracis lethal factor protease. P15917. multiplex microsphere protease cleavage assay, LF. inhibition, % at 10 µM. actives 0.12% (n = 360,000); note: plate controls were buffer without enzyme for full effect and enzyme alone for no effect
VHR inh abs = blocks human VHR1 dual specificity phosphatase; P51452; recombinant VHR phosphatase, pNPP absorbance; inhibition, % at 13.3 µM; actives 0.52% (n = 290,000); in the data active = inhibition above about 50%
Target sequence (P51452 whole entry, looked up): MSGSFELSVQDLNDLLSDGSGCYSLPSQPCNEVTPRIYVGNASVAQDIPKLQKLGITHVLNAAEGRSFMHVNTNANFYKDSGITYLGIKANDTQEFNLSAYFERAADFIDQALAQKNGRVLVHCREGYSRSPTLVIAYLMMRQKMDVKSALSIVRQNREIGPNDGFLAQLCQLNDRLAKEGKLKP
BoNT-A LC inh2 = BoNT A light chain protease inhibition; actives 0.17% (n = 360,000); inhibition, % at 10 µM; multiplex microsphere protease substrate cleavage, flow cytometry; note: plate controls were buffer without enzyme for full effect and enzyme alone for no effect
* = called active by the depositor. Shown are actives, neighbours in structure and some others; about 3.9% of the full set was active somewhere. Cut-off read from the data, not from the text of the source, unless noted: active = inhibition above about 30%; inconclusive = no clear call, values can overlap the other calls; inactive = below that.

How did Cc1ccc(NC(=O)C2CC(=O)n3ncnc3N2)cc1C (stereo not given) do in these assays?
Bead autofluor: 4797; BoNT-F LC inh: 4; SARS 3CLpro inh: 0; Anthrax LF prot: 3; VHR inh abs: 20; BoNT-A LC inh2: 0

How did CC(=O)n1cc(N(C(=O)CCl)c2ccccc2)c2ccccc21 do in these assays?
SARS 3CLpro inh: 6; VHR inh abs: 17

How did COCOCCn1cc(CN2CCS(=O)(=O)N(Cc3ccc(-c4ccc(Cl)nc4)cc3)C(C(C)C)C2=O)nn1 (stereo not given) do in these assays?
Bead autofluor: 3413; BoNT-F LC inh: 4; Anthrax LF prot: 1; BoNT-A LC inh2: 0

How did CN(C)c1ccc(NC(=O)CC2NCCNC2=O)cc1 (stereo not given) do in these assays?
Bead autofluor: 21583*; BoNT-F LC inh: 2; SARS 3CLpro inh: 3; Anthrax LF prot: -7; VHR inh abs: 14; BoNT-A LC inh2: inconclusive

Results for CNS(=O)(=O)c1cc(NC(=O)c2cnc(SC)n2-c2ccccc2)ccc1C ?
Bead autofluor: 3783; BoNT-F LC inh: -23; SARS 3CLpro inh: 2; Anthrax LF prot: 8; VHR inh abs: 31; BoNT-A LC inh2: -1

What do the screens show for `COc1ccc(CCN2C(=O)C3C4C=CC(C5CC45)C3C2=O)cc1OC` (stereo not given)?
Bead autofluor: 4674; BoNT-F LC inh: 4; SARS 3CLpro inh: 3; Anthrax LF prot: 2; VHR inh abs: 15; BoNT-A LC inh2: 0

What do the screens show for `COc1ccc(CN2C(=O)c3cccnc3C2=O)cc1S(=O)(=O)N(C)c1ccc(C)cc1`?
Bead autofluor: 5048; BoNT-F LC inh: -7; SARS 3CLpro inh: 7; Anthrax LF prot: -3; VHR inh abs: 15; BoNT-A LC inh2: -5

How did Nn1c(COc2ccccc2)nnc1SC(F)F do in these assays?
Bead autofluor: 23749*; BoNT-F LC inh: -2; SARS 3CLpro inh: -8; Anthrax LF prot: -3; VHR inh abs: 12; BoNT-A LC inh2: 0

Results for CCCCCCCn1c2c(c(=N)c3ccccc31)CCC2 ?
Bead autofluor: inconclusive; BoNT-F LC inh: -5; SARS 3CLpro inh: 2; Anthrax LF prot: 5; VHR inh abs: 4; BoNT-A LC inh2: 0

Results for O=C(c1oc(=O)c2ccccc2c1-c1ccccc1)N1CCOCC1 ?
Bead autofluor: 4811; BoNT-F LC inh: -4; SARS 3CLpro inh: 3; Anthrax LF prot: -1; VHR inh abs: 51*; BoNT-A LC inh2: 0

How did COc1ccc(N)cc1NC(=O)CN1CCCC1 do in these assays?
Bead autofluor: 3993; BoNT-F LC inh: -14; SARS 3CLpro inh: 2; Anthrax LF prot: 5; VHR inh abs: 59*; BoNT-A LC inh2: -3

Results for O=C(CN(Cc1cccs1)C(=O)CNS(=O)(=O)c1ccc(Cl)cc1)NCc1ccco1 ?
Bead autofluor: 21887*; BoNT-F LC inh: 1; SARS 3CLpro inh: 0; Anthrax LF prot: -2; VHR inh abs: -28; BoNT-A LC inh2: inconclusive

What do the screens show for `CCC(NC(=O)c1cccc(Cn2nc(C)c([N+](=O)[O-])c2C)c1)c1ccc(C(C)C)cc1` (stereo not given)?
Bead autofluor: 22838*; BoNT-F LC inh: -1; SARS 3CLpro inh: 2; Anthrax LF prot: -2; VHR inh abs: 43; BoNT-A LC inh2: 1

Results for O=C(NCCCN1CCOCC1)c1c(F)cccc1F ?
Bead autofluor: 21499*; BoNT-F LC inh: -4; SARS 3CLpro inh: 2; Anthrax LF prot: -1; VHR inh abs: 0; BoNT-A LC inh2: inconclusive

How did N#Cc1cc2c(nc1SCC(=O)NCc1ccc3c(c1)OCO3)CCCCC2 do in these assays?
Bead autofluor: 18758*; BoNT-F LC inh: 0; SARS 3CLpro inh: 4; Anthrax LF prot: -1; VHR inh abs: 21; BoNT-A LC inh2: 2

How did COc1cc(NC(=O)c2ccc(F)cc2)ccc1NC(=O)c1cc2ccccc2o1 do in these assays?
SARS 3CLpro inh: -6; VHR inh abs: -8

What do the screens show for `COc1cccc(-c2nc3ccc(O)cc3c(=O)o2)c1`?
Bead autofluor: 23859*; BoNT-F LC inh: -3; SARS 3CLpro inh: -2; Anthrax LF prot: -1; VHR inh abs: -3; BoNT-A LC inh2: inconclusive

Results for COC(=O)C(O)(CC(=O)Nc1ccc(C)c(F)c1)C(F)(F)F (stereo not given) ?
Bead autofluor: 16452*; BoNT-F LC inh: 15; SARS 3CLpro inh: 4; Anthrax LF prot: 2; VHR inh abs: 26; BoNT-A LC inh2: inconclusive
